Many of the other results were omitted from the sample, so hits are more common in it than they were.
ALOX15B inhib – blocks human 15-lipoxygenase 2 activity; Potency, µM (series often up to 57.1 µM), without a hit: at the top dose activity change, negative = inhibition, actives largely listed as inhibitors; purified 15hLO-2, xylenol orange hydroperoxide absorbance; AID 881; O15296; 110,000 tested, 0.56% active; further: potency means the concentration at half of the fitted maximal effect; on the % scale 0 is the no-effect control and ±100 the full control effect; nearly all actives have a fitted effect of over 60% in size
Target sequence (O15296 whole entry, looked up): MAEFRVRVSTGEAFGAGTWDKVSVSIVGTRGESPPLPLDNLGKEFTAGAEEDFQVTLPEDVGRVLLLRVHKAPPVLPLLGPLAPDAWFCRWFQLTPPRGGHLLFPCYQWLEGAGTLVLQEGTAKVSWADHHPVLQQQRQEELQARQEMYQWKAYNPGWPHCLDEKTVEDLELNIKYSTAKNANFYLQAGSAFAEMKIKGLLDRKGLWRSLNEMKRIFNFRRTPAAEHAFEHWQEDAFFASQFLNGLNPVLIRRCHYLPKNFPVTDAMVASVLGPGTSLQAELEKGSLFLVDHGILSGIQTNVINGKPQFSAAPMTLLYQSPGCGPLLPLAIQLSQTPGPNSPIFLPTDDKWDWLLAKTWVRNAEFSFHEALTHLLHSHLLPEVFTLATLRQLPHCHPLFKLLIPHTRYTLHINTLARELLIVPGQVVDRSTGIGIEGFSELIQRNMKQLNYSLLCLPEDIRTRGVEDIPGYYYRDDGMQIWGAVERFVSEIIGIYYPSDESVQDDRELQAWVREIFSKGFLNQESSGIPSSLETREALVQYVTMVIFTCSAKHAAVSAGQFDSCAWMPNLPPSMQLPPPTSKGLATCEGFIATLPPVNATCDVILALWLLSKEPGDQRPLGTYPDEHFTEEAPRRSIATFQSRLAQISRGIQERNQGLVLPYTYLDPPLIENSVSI
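Screening format was qHTS against 50 nM purified 15hLO-2 in Hepes pH 7.5 with detergent. Activity follows hydroperoxide formation from 45 uM arachidonic acid, measured as 573:405 nm absorbance ratio of the ferric-xylenol orange complex.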
BRCT PPI red – BRCT-phosphoprotein interaction inhibition (red fluorophore) | P38398 | BRCT-phosphopeptide binding, red fluorescence polarization | Potency, µM (series often up to 76.9 µM), without a hit: at the highest dose activity change, negative = inhibition, most hits filed as inhibitors | 75,000 tested, 0.03% active | AID 892; further: on the % scale 0 is the no-effect control and ±100 the full control effect
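Rhodamine-labelled pBACH1 10-mer (100 nM) bound to BRCT domain (100 nM) at pH 7.3; compounds incubated 12 min room temperature, polarization read. Free peptide defines full inhibition; unlabelled decapeptide titrated as control.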
Pol III holo inh – blocks replication by bacterial DNA polymerase III holoenzyme | reconstituted DNA polymerase III holoenzyme replication, biochemical | Potency, µM (series often up to 57.1 µM), for inactives: at the highest dose activity change, negative = inhibition | 71,000 tested, 0.25% active | AID 603; further: potency means the concentration at half of the fitted maximal effect; on the % scale 0 is the no-effect control and ±100 the full control effect
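Reconstituted *E. coli* holoenzyme (0.35 nM Pol III, 1 nM beta, 154 nM SSB, 2 nM primase) was preincubated with compound for 15 min at RT. Synthesis on 1.4 nM ssM13Gori ran 35 min, then was stopped with PicoGreen/EDTA and read as dsDNA fluorescence.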
ALOX15 inhib – blocks human 15-lipoxygenase activity; purified 15hLO-1, xylenol orange hydroperoxide absorbance; Potency, µM (top dose mostly 57.1 µM), without a hit: at the highest dose activity change, negative = inhibition, usual class: inhibitors; 74,000 tested, 1.4% active; P16050; further: potency means the concentration at half of the fitted maximal effect; on the % scale 0 is the no-effect control and ±100 the full control effect; nearly all actives have a fitted effect of over 55% in size
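Purified human 15hLO-1 (40 nM) in 25 mM Hepes pH 7.5, 0.01% Triton X-100, preincubated 15 min RT with compound, then 50 uM arachidonic acid for 6 min. Hydroperoxide read by ferrous/xylenol orange, 30 min; 573/405 nm absorbance ratio gave progress.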
TsaE inh – displaces an ADP probe from E. coli YjeE (TsaE); AID 605; Potency, µM; purified YjeE enzyme, qHTS inhibition assay; 71,000 tested, 0.05% active; P0AF67
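Fluorescence polarization of a BODIPY Texas Red–ADP probe (2 uM) bound to purified YjeE (10 uM) was read after 15 min room-temperature incubation with compounds. Loss of polarization marks inhibitors; ADP serves as titrated control.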
BRCT PPI green – inhibitors of human BRCA1 BRCT-phosphoprotein interaction (green fluorophore). Potency, µM (titrated, usually from 76.9 µM), without a hit: at the top dose activity change, negative = inhibition, actives largely listed as inhibitors. AID 875. P38398. 75,000 tested, 0.05% active. BRCA1 BRCT-phosphopeptide binding, green fluorescence polarization;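 further: potency means the concentration at half of the fitted maximal effect; plate controls were peptide without protein for full effect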
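Compounds were incubated for 12 min at room temperature with a complex of 100 nM fluorescein-tagged pBACH1 decapeptide and 250 nM His-tagged BRCT protein. Buffer was phosphate pH 7.3 with EDTA, DTT and Tween 20. Disruption of binding lowers the polarization signal.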
Starred values were filed as active, the others as inactive; i = inactive; ? = inconclusive; . = no result given; ! = not active in a repeat; [ ] = another dose, or the depositor's remark. The call rests on the fitted dose curve; in most records, active means well fitted curve in the direction sought with a large enough effect; inconclusive means small, poorly fitted or top-dose-only effect, or another doubt; inactive means no such curve, though single readings can be large; an effect the other way counts as inactive or inconclusive.

SMILES	ALOX15B inhib	BRCT PPI red	Pol III holo inh	ALOX15 inhib	TsaE inh	BRCT PPI green
O=c1oc2ccccc2c2oc3cc(O)c(O)cc3c12	?	0%	.	.	.	-2%
OC[C@@H]1O[C@@H](n2cnc3cncnc32)[C@@H](O)[C@H]1O	8%	-3%	-6%	-5%	i	-1%
CC(=O)N1CCN(c2ccc(NC(=O)c3ccc(C(C)(C)C)cc3)cc2)CC1	5%[11.4 µM]	1%	-7%	-14%	i	-1%
Cc1ccc(-c2ccc(CCC(=O)O)n2NC(=O)c2cccs2)cc1	-16%	-2%	-8%	-18%	i	2%
CCCCCCSC1=C(C#N)C(c2ccc(C)o2)CC(=O)N1 (stereo not drawn)	?	0%	-2%	25µM*	i	-1%
CC(=O)N(c1ccc2oc(=O)sc2c1)S(=O)(=O)c1cccs1	-7%	-1%	-2%	10µM*	i	-3%
c1cncc(-c2nn3c(Cn4cnc5ccccc54)nnc3s2)c1	4%	-4%	-5%	4µM*	i	3%
N#CC1=C(N)SC(N)=C(C#N)C1c1ccoc1	?	-7%	?	?	i	3%
Cc1c(C)n(C)c2ccc(C(=O)NCc3cccs3)cc12	.	10%	0%	10µM*	?	7%
Cc1ccc(S(=O)(=O)NNc2nc3ccccc3nc2C(F)(F)F)cc1	7.9µM*	.	.	.	.	.
O=C(Nc1nc(-c2ccco2)c(-c2ccco2)s1)C1CC(=O)N(c2ccc3c(c2)OCCO3)C1 (stereo not drawn)	?	?	10µM*	2.5µM*	i	?
O=C1/C(=C/c2ccccc2)[C@@H](NC2CCCCC2)c2ccccc21	-7%[11.4 µM]	-2%[15.4 µM]	-12%[11.4 µM]	-18%[11.4 µM]	i	-1%[15.4 µM]
CN1CCc2c(sc3c2C(=O)NC(c2ccc(-c4cccc(Cl)c4)o2)N3)C1 (stereo not drawn)	.	1%	-18%	2.5µM*	i	13%
CC(C)c1ccc(O)c(O)c(=O)c1 (tested in a mixture with another compound)	4µM*	0%[15.4 µM]	-6%[11.4 µM]	-15%[11.4 µM]	i	-4%[15.4 µM]
CCCS(=O)(=O)c1c(S(=O)(=O)CCC)c2c(N)cccn2c1C(=O)c1ccc(F)cc1	-12%	-1%	-8%	10µM*	i	0%
COc1ccc(CNc2ccnc(-c3ccc4c(c3)OCO4)n2)c(OC)c1	6%	0%	4%	?	i	-2%
O=C1C=CC(=O)c2c(O)c(Cl)c(Cl)c(O)c21	0%	?	.	1µM*	.	?
Cc1cc(N)c2ccccc2[n+]1CCCCCCCCCC[n+]1c(C)cc(N)c2ccccc21	21%	-1%	16µM*!	?	?	-3%[3.08 µM]
COc1ccc(S(=O)(=O)Nc2cc(Sc3ncn[nH]3)c(O)c3ccccc23)cc1	4µM*	.	.	.	.	.
O=C(Nc1ccc2c(c1)OCO2)N1CCN(C/C=C/c2ccccc2)CC1	17%	-1%	-6%	32µM*	i	-2%
CC1CCN(CC[C@@H]2CCCN2S(=O)(=O)c2cccc(O)c2)CC1	6%	-1%	8%	-4%	i	3%
O=C1C2C3C=CC(CO)(O3)C2C(=O)N1c1ccc(-c2ccccc2)cc1 (stereo not drawn)	0.4µM*	0%	-4%	-11%	i	0%
CC(=O)C1=C(C)NC(SCSc2ccccc2)=C(C#N)C1c1cccnc1 (stereo not drawn)	-12%	0%	-1%	0.32µM*	i	2%
CO[C@H]1COC(=O)C/C=C\[C@H](C)[C@@H](NS(=O)(=O)c2ccc(C)cc2)COC(=O)C/C=C\[C@@H]1C	.	2%[15.4 µM]	.	3%[11.4 µM]	.	1%[15.4 µM]
Cc1ccc(C(=O)Nc2ccc3c(c2)OCO3)cc1	-2%	.	.	.	.	.
SMILES	ALOX15B inhib	BRCT PPI red	Pol III holo inh	ALOX15 inhib	TsaE inh	BRCT PPI green
O=C(OCc1nnc(-c2ccc(Cl)cc2)o1)c1ccncc1	-10%	-2%	4%	4%	i	1%
O=C(O)CCCC(=O)NCCCCc1ccccc1	0%	0%	2%	-17%	i	-1%
Cc1ccc(C)c(S(=O)(=O)C(C#N)c2nc3ccccc3nc2N2CCOCC2)c1 (stereo not drawn)	-11%	-1%	2%	-15%	i	-1%
COC1C(O)COC1/C=C/c1ccccc1 (stereo not drawn)	.	0%[15.4 µM]	.	1%[11.4 µM]	.	1%[15.4 µM]
N#Cc1c(-c2cccnc2)c2c([nH]c1=S)CCCC2	20µM*	.	.	.	.	.
CCOc1cc(/C=N/NC(=O)c2cc(-c3cccc(OC)c3)n[nH]2)ccc1O	.	0%	.	-21%	.	1%
O=C(Nc1ccc(Cl)cc1C(=O)O)c1ccc2c(c1)C(=O)N(Cc1ccco1)C2=O	.	-1%	32µM*	?	i	-4%
CCCCCCCCCCCCCCCC(=O)OCC(O)C1OC(=O)C(O)=C1O (stereo not drawn)	8.9µM*	.	.	.	.	.
CCN1CCC[C@@H]1CNC(=O)c1c(OC)ccc(I)c1O	.	.	4%	.	i	.
CC(C)(C)N1C(=O)Cc2c1nc(N)c1c(N)nc(N3CCCCC3CO)c(C#N)c21 (stereo not drawn)	25µM*	0%	-10%	20µM*	i	4%
CC(C)Nc1oc(-c2cccc3ccccc23)nc1C#N	5%	2%	-2%	4µM*	i	2%
Cc1sc2c(c1C)c(=O)n(-c1ccccc1)c1nnc(C)n21	-9%	0%	.	3.2µM*	.	-1%
CS(=O)(=O)N1CCC2(CC1)CN(C(=O)Nc1ccccc1)C2	28%	0%	-9%	0.5µM*	i	0%
O=C1C2C3CCCC3=C3CCCC3C2C(=O)N1c1cccc(Cl)c1 (stereo not drawn)	-6%	-2%	-4%	10µM*	i	-3%
CN(C)C(=O)c1ccc(-c2cc(-n3ccnc3)ncn2)cc1	-23%	0%	-6%	25µM*	i	0%
COc1cccc2c1C(=O)c1c(O)c3c(c(O)c1C2=O)C[C@](O)(C(=O)CO)C[C@H]3O[C@@H]1C[C@H](N)[C@H](O)[C@H](C)O1	7%[25.6 µM]	?	0.79µM*	12%[25.6 µM]	i	12%[34.4 µM]
CCOc1ccccc1OCc1nn2c(COc3ccccc3)nnc2s1	-17%	-2%	-5%	3.2µM*	i	-2%
Cc1ccc(S(=O)(=O)Nc2nc3ccccc3nc2N2CCN(c3ccccc3F)CC2)cc1	-8%	.	.	.	.	.
Cc1cccc(NC(=O)CC2Nc3cccc4cccc(c34)NC2=O)c1 (stereo not drawn)	-26%	.	.	.	.	.
CC(C)=CCl	4%	1%	0%	-2%	i	-2%
COc1cc(/C=C\C(=O)CC(=O)/C=C\c2ccc(O)c(OC)c2)ccc1O	.	.	70%	.	i	.
O=c1c(-c2ccc3c(c2)OCCO3)coc2cc(O)cc(O)c12	3%	2%	6%	16µM*	i	-1%
N#Cc1ccc(OCc2nnc(SCC(=O)N3CCCc4ccccc43)n2-c2ccccc2)cc1	-6%	0%	-9%	2.5µM*	i	-1%
COC(=O)CC[C@@H](C)[C@H]1CC[C@H]2[C@H]3CC[C@H]4C[C@@H]5CC[C@@]4(C)C3(O5)[C@@H](Br)[C@@H](Br)[C@@]12C	4%[11.4 µM]	0%[15.4 µM]	22%[11.4 µM]	9%[11.4 µM]	i	-2%[15.4 µM]

Screening results: PubChem BioAssay, National Center for Advancing Translational Sciences (NCATS)
